This note sets out measurements from PubChem BioAssay (Tox21).

Unmarked numbers belong to inactive results. Results filed as inconclusive are left out. Active and inactive are the calls of the source. Unless noted, calls follow the shape of the dose curve; as a rule, active = well fitted curve in the direction sought with a large enough effect in the repeat runs; inconclusive = weak or mixed curves; inactive = no such curve, though single readings can be large; an effect the other way counts as inactive or inconclusive.

Assay [1] deals with Androgen receptor (Homo sapiens) (UniProt P10275). In words: qHTS assay to identify small molecule agonists of the androgen receptor (AR) signaling pathway in the presence of an antagonist (AID 1259381; calls by dose curve; also: nearly all actives have a fitted effect of over 15% in size). The essentials: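 Agonist-mode confirmation screen: human MDA-kb2 cells stably expressing luciferase under an MMTV promoter bearing AR and GR response elements, co-treated with 3.0uM nilutamide (final). Luminescence measured after 16hr compound incubation.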
Androgen receptor (Homo sapiens), sequence (P10275 whole entry, looked up): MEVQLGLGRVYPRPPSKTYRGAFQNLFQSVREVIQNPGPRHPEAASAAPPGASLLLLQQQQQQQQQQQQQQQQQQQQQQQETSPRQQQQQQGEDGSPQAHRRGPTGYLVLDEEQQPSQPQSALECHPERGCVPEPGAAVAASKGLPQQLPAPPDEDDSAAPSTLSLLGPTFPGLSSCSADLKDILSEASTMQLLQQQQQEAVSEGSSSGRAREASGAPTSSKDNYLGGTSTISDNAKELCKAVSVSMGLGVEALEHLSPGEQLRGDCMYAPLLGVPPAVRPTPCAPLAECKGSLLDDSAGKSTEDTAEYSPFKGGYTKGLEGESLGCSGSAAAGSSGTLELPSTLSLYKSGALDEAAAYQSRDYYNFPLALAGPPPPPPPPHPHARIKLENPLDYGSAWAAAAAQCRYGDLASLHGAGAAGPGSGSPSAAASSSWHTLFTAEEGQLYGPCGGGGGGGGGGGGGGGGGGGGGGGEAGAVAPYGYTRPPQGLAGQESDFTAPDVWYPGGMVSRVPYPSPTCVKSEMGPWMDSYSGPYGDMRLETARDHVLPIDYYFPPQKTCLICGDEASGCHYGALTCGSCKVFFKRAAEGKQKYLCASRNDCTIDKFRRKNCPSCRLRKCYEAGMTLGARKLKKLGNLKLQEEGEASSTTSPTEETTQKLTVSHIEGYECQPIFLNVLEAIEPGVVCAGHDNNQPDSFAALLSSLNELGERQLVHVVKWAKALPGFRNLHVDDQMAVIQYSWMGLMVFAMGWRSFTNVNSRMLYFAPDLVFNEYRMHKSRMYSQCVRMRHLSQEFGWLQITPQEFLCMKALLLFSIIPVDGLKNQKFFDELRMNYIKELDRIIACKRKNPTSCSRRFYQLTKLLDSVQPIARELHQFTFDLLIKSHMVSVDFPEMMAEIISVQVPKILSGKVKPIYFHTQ
On the technique in general: qHTS replaces the single test concentration by a dilution series.

Assay [2] concerns the target Estrogen receptor (Homo sapiens) (UniProt P03372). In words: qHTS assay to identify small molecule agonists of the estrogen receptor alpha (ER-alpha) signaling pathway in the presence of an antagonist (AID 1259383; calls by dose curve; also: top concentration of the series differs between compounds; nearly all actives have a fitted effect of over 15% in size). The essentials: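 Agonist-mode confirmation in the presence of the ER antagonist ICI-182,780 at 10.0nM final. Breast-derived VM7Luc4E2 reporter cells were exposed to compounds for 22hr, and ERE-driven luciferase was quantified by luminescence.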

Assay [3] in a line: qHTS assay to identify small molecule agonists or antagonists of the thyroid stimulating hormone receptor (TSHR) signaling pathway - wild type cell line counter screen (AID 1259384; calls by dose curve). The essentials: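 Wild-type HEK293 cells were plated 18 h at 37 C/5% CO2, pin-dosed with compound plus Ro20-1724 medium, held 30 min at room temperature, then given cAMP-d2 and anti-cAMP-cryptate; fluorescence was read after 1 h. Fifteen concentrations, triplicate.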

Assay [4] addresses Thyrotropin receptor (Homo sapiens) (UniProt P16473). Put plainly: qHTS assay to identify small molecule antagonists of the thyroid stimulating hormone receptor (TSHR) signaling pathway (AID 1259385; calls by dose curve; also: nearly all actives have a fitted effect of over 20% in size; also: potency is read from the fitted curve at half-maximal effect). The essentials: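 TSHR-HEK293 cells were plated and held 18 h at 37C/5% CO2, then given compound plus Ro20-1724 and stimulated with TSH at 1.5 ng/mL final. After 30 min at room temperature, cAMP was detected with cAMP-d2/anti-cAMP-cryptate (1 h) by fluorescence.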

A short description of assay [5]: qHTS assay to identify small molecule agonists of the estrogen receptor alpha (ER-alpha) signaling pathway in the presence of an antagonist - cell viability counter screen (AID 1259386).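 Also: series mostly up to about 92 µM; cells exposed to compounds for 22 h at 37 °C before the viability read; nearly all actives have a fitted effect of over 30% in size.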 The essentials:
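Cytotoxicity was measured in parallel with the ERE-luciferase agonist screen, in the same wells. The cells were VM7Luc4E2, which endogenously express ER-alpha, and treatment was with compounds plus 10.0nM ICI-182,780 for 22hr.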

Assay [6] concerns the target Progesterone receptor (Homo sapiens) (UniProt P06401). Put plainly: qHTS assay to identify small molecule agonists of the progesterone receptor (PR) signaling pathway (AID 1346784; calls by dose curve; also: nearly all actives have a fitted effect of over 30% in size). The essentials: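 Cells (PR-UAS-bla HEK 293T, GripTite) were plated in assay medium containing 2% charcoal-stripped FBS and incubated 6 hr. Test compounds in DMSO were added for 16 hr at 37C. FRET substrate was then loaded for 2 hr at room temperature before fluorescence reading.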

For assay [7] the target is unchanged. In words: qHTS assay to identify small molecule antagonists of the progesterone receptor (PR) signaling pathway (AID 1346795; active = well fitted inhibition curve with a large enough effect in the signal ratio in the repeat runs, not every such curve was filed as active; the % refers to the signal ratio; also: potency is read from the fitted curve at half-maximal effect). The gist of the method:
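Antagonist mode: compounds tested against 1 nM (final) promegestone stimulation in HEK293T cells expressing PR-UAS-bla reporter, 16 hr at 37C, 5% CO2; beta-lactamase activity detected via B/G FRET substrate after 2 hr at room temperature.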

Assay [8] can be described thus: qHTS assay to identify small molecule antagonists of the TGF-beta/Smad signaling pathway - cell viability counter screen (AID 1346824). Also: nearly all actives have a fitted effect of over 50% in size. The gist of the method: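 SBE-bla HEK 293T cells were plated overnight at 37 C, then given compounds in DMSO plus TGF-beta1 (added as 0.25 ng/mL solution) for 5 hr. After the bla read, CellTiter-Glo was added to the same wells and luminescence read after 30 min at room temperature.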

The nature of assay [9]: qHTS assay to identify small molecule agonists of the TGF-beta/Smad signaling pathway - cell viability counter screen (AID 1346829). Also: top concentration of the series differs between compounds; nearly all actives have a fitted effect of over 45% in size. The essentials:
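Cytotoxicity counter screen: CellTiter-Glo luminescence (30 min, room temperature) measured in the SBE-bla HEK 293T reporter wells after 5 hr compound treatment at 37 C and the 2 hr substrate step.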

Assay [10] can be described thus: qHTS assay to identify small molecule agonists of the TGF-beta/Smad signaling pathway (AID 1346859; active = well fitted activation curve with a large enough effect in the signal ratio in the repeat runs, not every such curve was filed as active; the % refers to the signal ratio; also: series mostly up to about 77 µM). The essentials:
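Reporter line: HEK 293T with stably integrated SBE-controlled beta-lactamase. Compound exposure lasts 5 hr at 37 C and 5% CO2; substrate loading follows for 2 hr at room temperature, with emission read at 460 and 530 nm.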

The nature of assay [11]: Caspase-3/7 induction in HepG2 cells by small molecules, qHTS assay (AID 1346978). Also: nearly all actives have a fitted effect of over 15% in size. Also: potency is read from the fitted curve at half-maximal effect. The essentials: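 Wild-type HepG2 cells (2,000/well) were settled 5 h at 37 C, 5% CO2, then exposed to compounds in DMSO for 17 h. Caspase-3/7 activity was read by luminescence 30 min after adding Caspase-Glo 3/7 reagent at room temperature.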
A short description of assay [12]: qHTS assay to identify small molecule agonists of the estrogen receptor beta (ER-beta) signaling pathway - cell viability counter screen (AID 1259380). Also: nearly all actives have a fitted effect of over 30% in size. Also: potency is read from the fitted curve at half-maximal effect. The gist of the method:
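Cytotoxicity is measured in parallel with the reporter screen: after 16 hr compound exposure at 37C and a 2 hr LiveBLAzer step, CellTiter-Glo is added to the same ER-beta-UAS-bla HEK293T wells and luminescence read after 30 min.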

A short description of assay [13]: qHTS assay to identify small molecule antagonists of the estrogen receptor beta (ER-beta) signaling pathway - cell viability counter screen (AID 1259382). Also: nearly all actives have a fitted effect of over 55% in size. Also: potency is read from the fitted curve at half-maximal effect.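 As to activity change, negative = cytotoxicity: HEK293T cells carrying ER-beta-UAS-bla reporter stimulated with estradiol; series mostly up to about 92 µM.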 The essentials:
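Cytotoxicity counter screen multiplexed with the beta-lactamase antagonist assay: GripTite HEK293T ER-beta-bla cells were treated 16 hr with test chemicals in the presence of 1nM 17-beta-estradiol, and viability was measured by CellTiter-Glo.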

Assay [14] is described as follows: qHTS assay to identify small molecule antagonists of the progesterone receptor (PR) signaling pathway - cell viability counter screen (AID 1346798). Also: nearly all actives have a fitted effect of over 50% in size. Also: potency is read from the fitted curve at half-maximal effect. As to activity change, negative = cytotoxicity: series mostly up to about 92 µM. The essentials:
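Counter screen for cytotoxicity: viability of PR-UAS-bla HEK293T cells was measured with CellTiter-Glo luminescence following 16 hr compound exposure in the presence of R5020.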

A short description of assay [15]: qHTS assay to identify small molecule agonists of the progesterone receptor (PR) signaling pathway - cell viability counter screen (AID 1346799; calls by dose curve; also: nearly all actives have a fitted effect of over 45% in size; also: potency is read from the fitted curve at half-maximal effect). The essentials:
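Cells (PR-UAS-bla HEK293T) are plated at 3,000/well in 2% charcoal-stripped FBS medium, rested 6 hr, dosed and incubated 16 hr at 37C. CellTiter-Glo is then added and luminescence measured after 30 min at room temperature.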

Assay [16] concerns the target Thyrotropin-releasing hormone receptor (Homo sapiens) (UniProt P34981). In words: qHTS assay to identify small molecule antagonists of the thyrotropin-releasing hormone receptor (TRHR) signaling pathway (AID 1346877; active = well fitted inhibition curve with a large enough effect in the repeat runs, not every such curve was filed as active; also: series mostly up to about 51 µM). The gist of the method:
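Antagonism is measured as suppression of the calcium response to 1 nM TRH in TRHR-HEK293 cells that have been dye-loaded for 2 h at 37 °C after overnight plating. Each compound is tested at 15 concentrations in triplicate.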

Assay [17] has the same target. Put plainly: qHTS assay to identify small molecule agonists of the thyrotropin-releasing hormone receptor (TRHR) signaling pathway (AID 1346891; calls by dose curve;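 also: HEK293 cells expressing TRHR with calcium dye readout; series mostly up to about 58 µM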). The gist of the method: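 Cells: TRHR-Hek293, seeded and incubated 18 h. Dye loading: 2 h at 37 °C. Compound added from DMSO stock by pin tool. Read-out: kinetic calcium fluorescence over 3 min.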
The nature of assay [18]: Human pregnane X receptor (PXR) small molecule agonists, qHTS cell viability counter screen (AID 1346977). Also: nearly all actives have a fitted effect of over 50% in size. Also: potency is read from the fitted curve at half-maximal effect. The essentials:
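Cytotoxicity counter screen run in the same wells as the PXR luciferase assay, using PXR-Luc HepG2 cells in charcoal-stripped serum medium. Viability: CellTiter-Fluor fluorescence after 24hr compound treatment.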

A short description of assay [19]: Caspase-3/7 induction in CHO-K1 cells by small molecules, qHTS cell viability counter screen (AID 1346979). Also: nearly all actives have a fitted effect of over 35% in size. Also: potency is read from the fitted curve at half-maximal effect. The gist of the method: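 Cytotoxicity counter screen run in parallel with the caspase-3/7 assay: CHO-K1 cells, 16hr compound treatment at 37C, then CellTiter-Fluor for 1hr before fluorescence reading.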
% is scaled to controls: 0 for no effect and ±100 for the full control effect.

Estrogen receptor (Homo sapiens), sequence (P03372 whole entry, looked up): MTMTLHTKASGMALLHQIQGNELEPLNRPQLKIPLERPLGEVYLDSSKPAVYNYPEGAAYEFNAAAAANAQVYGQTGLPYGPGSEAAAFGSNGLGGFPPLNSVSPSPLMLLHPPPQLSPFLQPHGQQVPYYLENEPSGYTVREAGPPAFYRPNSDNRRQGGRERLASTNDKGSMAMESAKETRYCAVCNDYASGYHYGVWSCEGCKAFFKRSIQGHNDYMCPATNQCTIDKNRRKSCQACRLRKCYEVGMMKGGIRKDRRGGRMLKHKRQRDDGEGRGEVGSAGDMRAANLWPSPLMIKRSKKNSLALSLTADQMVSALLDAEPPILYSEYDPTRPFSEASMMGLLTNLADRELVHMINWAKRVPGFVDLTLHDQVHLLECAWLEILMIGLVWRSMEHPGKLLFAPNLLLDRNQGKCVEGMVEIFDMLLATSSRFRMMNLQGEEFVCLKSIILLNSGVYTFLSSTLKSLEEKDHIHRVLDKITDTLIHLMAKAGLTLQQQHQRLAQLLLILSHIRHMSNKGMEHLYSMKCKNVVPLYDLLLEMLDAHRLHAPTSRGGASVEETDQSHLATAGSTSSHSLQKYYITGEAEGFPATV
Thyrotropin-releasing hormone receptor (Homo sapiens), sequence (P34981 whole entry, looked up): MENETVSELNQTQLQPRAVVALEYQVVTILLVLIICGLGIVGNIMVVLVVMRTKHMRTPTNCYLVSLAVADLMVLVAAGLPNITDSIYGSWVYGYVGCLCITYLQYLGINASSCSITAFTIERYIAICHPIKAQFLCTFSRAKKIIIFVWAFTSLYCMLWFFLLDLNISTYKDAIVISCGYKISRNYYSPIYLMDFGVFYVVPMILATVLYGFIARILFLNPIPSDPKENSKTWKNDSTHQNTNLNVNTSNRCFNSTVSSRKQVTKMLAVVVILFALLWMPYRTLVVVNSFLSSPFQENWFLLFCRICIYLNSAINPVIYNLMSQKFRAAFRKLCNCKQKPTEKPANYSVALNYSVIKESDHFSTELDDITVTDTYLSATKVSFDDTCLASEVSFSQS
Progesterone receptor (Homo sapiens), sequence (P06401 whole entry, looked up): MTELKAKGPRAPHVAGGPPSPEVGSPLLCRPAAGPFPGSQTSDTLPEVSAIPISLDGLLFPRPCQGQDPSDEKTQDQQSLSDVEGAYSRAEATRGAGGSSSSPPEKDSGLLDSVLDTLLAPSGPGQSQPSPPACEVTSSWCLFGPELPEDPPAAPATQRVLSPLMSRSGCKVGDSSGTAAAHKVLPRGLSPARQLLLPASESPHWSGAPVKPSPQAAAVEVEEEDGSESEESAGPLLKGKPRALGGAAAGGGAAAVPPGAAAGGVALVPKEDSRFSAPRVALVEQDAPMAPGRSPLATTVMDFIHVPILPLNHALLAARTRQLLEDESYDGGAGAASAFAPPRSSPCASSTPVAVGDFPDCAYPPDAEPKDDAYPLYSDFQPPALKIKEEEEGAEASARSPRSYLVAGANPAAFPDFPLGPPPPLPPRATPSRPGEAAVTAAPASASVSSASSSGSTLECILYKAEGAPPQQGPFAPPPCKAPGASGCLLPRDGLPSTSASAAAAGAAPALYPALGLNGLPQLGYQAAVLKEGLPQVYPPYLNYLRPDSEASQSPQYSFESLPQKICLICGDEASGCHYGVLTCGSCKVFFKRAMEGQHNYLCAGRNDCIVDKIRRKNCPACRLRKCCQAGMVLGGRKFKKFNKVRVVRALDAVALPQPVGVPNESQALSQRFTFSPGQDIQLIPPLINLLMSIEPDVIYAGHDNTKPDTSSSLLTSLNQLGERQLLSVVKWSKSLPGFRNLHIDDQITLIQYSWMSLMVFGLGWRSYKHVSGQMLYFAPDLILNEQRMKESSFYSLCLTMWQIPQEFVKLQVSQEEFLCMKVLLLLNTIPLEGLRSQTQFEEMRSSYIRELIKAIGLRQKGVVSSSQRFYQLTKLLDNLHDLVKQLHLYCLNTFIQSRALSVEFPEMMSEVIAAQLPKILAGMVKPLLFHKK
Thyrotropin receptor (Homo sapiens), sequence (P16473 whole entry, looked up): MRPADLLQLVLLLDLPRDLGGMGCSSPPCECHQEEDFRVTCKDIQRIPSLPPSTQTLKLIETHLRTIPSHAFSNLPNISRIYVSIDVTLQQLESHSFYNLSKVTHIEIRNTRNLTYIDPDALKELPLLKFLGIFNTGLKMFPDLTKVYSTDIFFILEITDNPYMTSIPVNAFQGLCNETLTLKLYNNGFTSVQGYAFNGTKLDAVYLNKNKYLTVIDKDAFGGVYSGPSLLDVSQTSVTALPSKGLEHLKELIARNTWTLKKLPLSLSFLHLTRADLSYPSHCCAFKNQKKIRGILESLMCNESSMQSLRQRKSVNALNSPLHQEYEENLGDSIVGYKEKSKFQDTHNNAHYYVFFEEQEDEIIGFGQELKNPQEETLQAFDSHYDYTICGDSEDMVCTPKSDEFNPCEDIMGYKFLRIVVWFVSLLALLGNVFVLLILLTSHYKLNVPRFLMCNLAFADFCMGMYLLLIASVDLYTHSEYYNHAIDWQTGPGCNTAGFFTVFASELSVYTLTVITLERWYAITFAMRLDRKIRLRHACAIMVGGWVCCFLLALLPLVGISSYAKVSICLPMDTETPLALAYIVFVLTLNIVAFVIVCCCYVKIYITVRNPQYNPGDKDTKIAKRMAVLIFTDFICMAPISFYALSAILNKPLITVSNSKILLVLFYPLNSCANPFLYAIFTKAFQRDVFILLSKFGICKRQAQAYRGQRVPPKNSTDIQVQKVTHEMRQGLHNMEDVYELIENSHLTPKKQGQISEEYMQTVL

With `C=CCc1cc(S(=O)(=O)c2ccc(O)c(CC=C)c2)ccc1O`, the Potency entry in assay [1], in assay [2], in assay [3], in assay [4], in assay [5] and in [8] was “inactive” throughout. The Potency entry in [9] and in assay [11] was “inactive” in each case. For the same compound, the outcome in [6] and in assay [10] was inactive. In addition, the Potency in assay [7] was 27.3 µM (active).

Turning to `CN(C)CCOc1ccc(/C(=C(/CCCl)c2ccccc2)c2ccccc2)cc1`, the Potency was 40.5 µM (active) in [12]; 45.5 µM (active) in [13]; 40.5 µM (active) in assay [4]; 51 µM (active) in assay [14]; 57.2 µM (active) in assay [15]; 22.8 µM (active) in [18]. The Potency in assay [11] was 57.2 µM (active); in assay [19], 51 µM (active). The Potency entry in [1], in assay [3], in assay [8], in assay [16] and in assay [17] was “inactive” in each case. Moreover, the outcome in assay [10] was inactive.

Take `O=S(=O)(c1ccc(OCc2ccccc2)cc1)c1ccccc1O`: the Potency result in [1], in [2], in [3], in assay [8], in assay [9] and in [11] was “inactive” each time. Further, the result in [10] was inactive. For the same compound, the Potency is 61.1 µM (active) in [18] and 43.3 µM (active) in assay [19].

Turning to `O=C(CCN1CCC(c2ccccc2)C1)c1ccc2c(c1)OCCO2` (centres undefined), the Potency result in assay [12], in assay [13], in assay [2], in assay [3], in assay [4] and in [5] was “inactive” in each case. Further, the Potency result in assay [7], in assay [14], in assay [8], in assay [9], in [16] and in assay [17] was “inactive” each time. The Potency entry in assay [11] is “inactive”. For the same compound, the compound was classed as inactive in assay [10]. Moreover, the Potency in assay [18] was 23.7 µM (active); in assay [19], 26.6 µM (active).

For `O=C1CCC/C=C\CCCCCCCCCC1`, the Potency result in [13], in assay [3], in assay [4], in [5], in assay [8] and in assay [9] was “inactive” each time. The Potency result in [16], in assay [17], in assay [11] and in assay [19] was “inactive” throughout. In addition, the result in assay [6] and in [10] was inactive.

For `Nc1cccnc1N`, the Potency entry in assay [12], in [13], in assay [2], in [3], in assay [7] and in [14] was “inactive” in each case. Further, the Potency result in [15], in assay [8], in assay [9], in assay [18] and in assay [11] was “inactive” throughout. Moreover, the outcome in [6] and in assay [10] was inactive.

With `COc1cc2ncnc(Nc3cccc(Cl)c3)c2cc1OC`, the activity change, negative = cytotoxicity in assay [12] is -15.7% [at 19 µM]; in assay [13], 0.759% [at 19 µM]; in assay [5], -5.87% [at 19 µM]; in assay [9], 9.42% [at 15.8 µM]; in assay [19], -12.4% [at 19 µM]. The activation in assay [1] is -2.82% [at 19 µM]; in assay [2], -1.36% [at 19 µM]; in [6] it was -0.0125% [at 19 µM]; in [10], -4.98% [at 15.8 µM]; in assay [17], -0.271% [at 11.8 µM]. Further, the cAMP activity change in assay [3] was 2.68% [at 18.9 µM, hits give high values]. The activity change, negative = inhibition in [4] was 1.54% [at 19 µM]. Further, in [8], the viability change, negative = cytotoxic is 0.414% [at 15.8 µM]. The activity, negative = inhibition in assay [16] is -3.3% [at 10.5 µM]. Moreover, in assay [11], the caspase activation is 0.14% [at 19 µM].

Turning to `CC1=C(/C=C/C(C)=C/C=C/C(C)=C\C(=O)O)C(C)(C)CCC1`, in assay [12], the Potency was 9.72 µM (active). The Potency entry in [13], in assay [2], in assay [5], in assay [7], in assay [15] and in assay [8] was “inactive” in each case. For the same compound, the Potency entry in [9], in assay [16], in [17], in [18] and in assay [11] was “inactive” each time. The outcome in assay [6] and in [10] was inactive.
